In PubChem BioAssay one finds composite z-score and z-score data, which are given here for 5 molecules.

Test [1] is described as follows: anti-His antibody binders, primary screen, artefact control for SMM control protein annotation, biochemical, small-molecule microarray, 635 nm fluorescence (AID 1128).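 Note: score merges feature fluorescence with signal-to-noise for each printed compound spot.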 Conditions: anti-His Alexa647 antibody binding, higher = more signal.
Test [2] relates to Human papillomavirus type 1a E7 protein (residues 1-88). Briefly: HPV1a E7 small-molecule binders, primary screen, biochemical, small-molecule microarray, residues 1-88, 635 nm (AID 1129). The conditions noted are these: small-molecule microarray binding, fluorescence 635 nm; higher = more signal.
In test [3] the target is Focal adhesion kinase 1 (Homo sapiens) (UniProt Q05397). Briefly: small-molecule microarray binders of FAK, primary screen, biochemical, 635/667 nm fluorescence, BSA, DTT (AID 1130).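 Note: composite of spot emission at 667 nm and signal to noise over triplicate slides.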 Conditions: PTK2 binding, 635 nm fluorescence, higher = more signal.
Chain of Focal adhesion kinase 1 (Homo sapiens) (Q05397 whole entry, looked up): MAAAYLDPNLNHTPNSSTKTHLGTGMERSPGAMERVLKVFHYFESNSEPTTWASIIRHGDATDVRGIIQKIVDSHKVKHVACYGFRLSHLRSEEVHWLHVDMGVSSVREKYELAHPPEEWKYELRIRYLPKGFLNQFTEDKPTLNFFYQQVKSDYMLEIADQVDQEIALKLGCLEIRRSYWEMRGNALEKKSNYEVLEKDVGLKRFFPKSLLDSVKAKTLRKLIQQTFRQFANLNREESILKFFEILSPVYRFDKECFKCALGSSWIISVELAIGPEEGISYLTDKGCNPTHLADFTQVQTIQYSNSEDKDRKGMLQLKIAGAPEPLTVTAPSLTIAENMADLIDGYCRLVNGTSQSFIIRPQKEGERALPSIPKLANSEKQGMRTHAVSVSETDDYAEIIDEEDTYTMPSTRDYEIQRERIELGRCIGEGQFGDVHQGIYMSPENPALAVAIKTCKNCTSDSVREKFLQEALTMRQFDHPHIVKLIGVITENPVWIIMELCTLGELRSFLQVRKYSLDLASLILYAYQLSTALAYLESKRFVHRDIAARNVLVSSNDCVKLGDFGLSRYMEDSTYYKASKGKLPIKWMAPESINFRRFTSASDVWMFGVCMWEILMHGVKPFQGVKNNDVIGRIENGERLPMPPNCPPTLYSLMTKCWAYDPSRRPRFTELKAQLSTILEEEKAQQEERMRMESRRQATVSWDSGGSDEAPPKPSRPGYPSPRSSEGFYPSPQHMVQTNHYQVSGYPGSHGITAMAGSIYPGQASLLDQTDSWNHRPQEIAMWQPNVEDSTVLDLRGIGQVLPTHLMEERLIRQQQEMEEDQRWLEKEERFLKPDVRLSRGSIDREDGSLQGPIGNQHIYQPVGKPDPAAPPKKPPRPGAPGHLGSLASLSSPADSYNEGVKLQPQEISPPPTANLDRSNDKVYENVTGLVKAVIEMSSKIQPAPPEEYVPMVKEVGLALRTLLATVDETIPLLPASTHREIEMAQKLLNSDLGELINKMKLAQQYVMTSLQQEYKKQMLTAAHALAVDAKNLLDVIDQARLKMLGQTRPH
Test [4] concerns Fibrinogen (Alexa647-labelled). Briefly: fibrinogen binders on compound microarrays, profiling panel, artefact control for SMM control-protein annotation, biochemical, small-molecule microarray, 635/667 nm fluorescence (AID 1131).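 Note: z-score merges 667 nm fluorescence with per-spot signal-to-noise over triplicate slides.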 The conditions noted are these: fibrinogen-A647 binding fluorescence, higher = more signal.
The target of test [5] is Follistatin (Homo sapiens) (UniProt P19883). Briefly: follistatin binders on small-molecule microarrays, primary screen, biochemical, small-molecule microarray, 635/667 nm fluorescence (AID 1132). The conditions noted are these: FST binding, 635 nm fluorescence, higher = more signal.
Chain of Follistatin (Homo sapiens) (P19883 whole entry, looked up): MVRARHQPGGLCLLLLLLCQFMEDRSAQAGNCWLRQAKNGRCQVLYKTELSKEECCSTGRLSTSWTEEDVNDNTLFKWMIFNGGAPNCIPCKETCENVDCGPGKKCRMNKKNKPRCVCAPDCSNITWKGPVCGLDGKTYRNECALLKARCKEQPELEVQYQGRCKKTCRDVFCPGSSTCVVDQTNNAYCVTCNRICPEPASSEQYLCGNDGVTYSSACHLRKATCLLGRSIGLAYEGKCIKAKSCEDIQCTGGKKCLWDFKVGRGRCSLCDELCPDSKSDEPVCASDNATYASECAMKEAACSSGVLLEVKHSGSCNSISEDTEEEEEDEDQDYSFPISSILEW
Test [6] has as its target Fibroblast growth factor 2 (Homo sapiens) (UniProt P09038). Briefly: FGF2 binders on small-molecule microarrays, primary screen, biochemical, small-molecule microarray, 635/667 nm fluorescence (AID 1133). The conditions noted are these: small-molecule microarray binding, FGF2, fluorescence 635/667; higher = more signal.
A short description of test [7]: mitochondrial membrane potential change in A549 cells, profiling panel, cell-based, JC-1 fluorescence, basal, 24 h, 100 nL (AID 1138).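 Note: A549 lung adenocarcinoma cells under basal conditions with no added stimulus; test concentration not given here.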 Conditions: higher = more signal.
For another test, the system named is Lefty1. As to the kind of experiment: Lefty1 binders on small-molecule microarrays, primary screen, biochemical, small-molecule microarray, 635/667 nm fluorescence (AID 1139). Conditions: small-molecule microarray binding, fluorescence 635/667; higher = more signal.
Test [8] deals with wheat germ agglutinin (Triticum aestivum), Alexa647-labelled. Briefly: wheat germ agglutinin binders on compound microarrays, profiling panel, artefact control for SMM control-protein annotation, biochemical, small-molecule microarray, 635/667 nm fluorescence (AID 1140).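 Note: score merges 667 nm feature emission with signal to noise over triplicate slides.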 Conditions: WGA-A647 binding, 635 nm fluorescence, higher = more signal.
In test [9] the target is Luciferin 4-monooxygenase (Photinus pyralis) (UniProt P08659). As to the kind of experiment: firefly luciferase enzyme inhibitors, primary screen, biochemical, luminescence, purified enzyme, 2006 set (AID 1141).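 Note: cell-free assay with purified firefly luciferase at 100 ng per well in PBS; test concentration not given here.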 The conditions noted are these: SteadyGlo luminescence, 30 min, higher = more signal, called active from +8 up or from −8 down.
Chain of Luciferin 4-monooxygenase (Photinus pyralis) (P08659 whole entry, looked up): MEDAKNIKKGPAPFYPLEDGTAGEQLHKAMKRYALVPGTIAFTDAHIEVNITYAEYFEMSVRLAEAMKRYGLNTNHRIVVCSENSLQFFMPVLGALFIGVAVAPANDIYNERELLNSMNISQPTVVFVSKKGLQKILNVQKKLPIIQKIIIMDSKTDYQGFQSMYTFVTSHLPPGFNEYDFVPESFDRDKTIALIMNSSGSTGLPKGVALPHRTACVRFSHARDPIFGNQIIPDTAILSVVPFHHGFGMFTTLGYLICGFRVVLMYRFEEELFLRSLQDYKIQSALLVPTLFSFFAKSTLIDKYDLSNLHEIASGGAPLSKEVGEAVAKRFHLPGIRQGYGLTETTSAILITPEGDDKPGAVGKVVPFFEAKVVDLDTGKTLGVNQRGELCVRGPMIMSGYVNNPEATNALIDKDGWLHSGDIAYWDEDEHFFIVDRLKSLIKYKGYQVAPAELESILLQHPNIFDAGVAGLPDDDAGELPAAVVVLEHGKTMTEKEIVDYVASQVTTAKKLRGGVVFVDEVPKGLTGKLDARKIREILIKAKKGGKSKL
Test [10] has as its system Wnt5a (protein binding on small-molecule microarray). Briefly: Wnt5a binders on small-molecule microarray, primary screen, biophysical, 635/667 nm fluorescence (AID 1142).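 Note: fluorescence read at 667 nm with signal to noise per printed feature.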 The conditions noted are these: 635 nm fluorescence, higher = more signal.
Test [11] can be described thus: cell viability in Huh7 cells, primary screen, cytotoxicity control for HCV replication inhibitor project, CellTiter-Glo luminescence, basal, 48 h (AID 1143).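 Note: Huh7 hepatoma cells carrying a hepatitis C replication reporter with no stimulus; test concentration not given here.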 Conditions: Huh7 HCV replicon, higher = more signal, called active from +8 up or from −8 down.
The nature of test [12]: P. aeruginosa biofilm formation inhibitors, primary screen, PAO1 strain, BacTiter-Glo luminescence, LB-PBS (AID 1144). The conditions noted are these: 12 h, higher = more signal.
The nature of test [13]: CREB reporter modulators without forskolin, primary screen, cell-based, PC12, CRE-LacZ reporter, unstimulated (AID 1145). Conditions: no forskolin, luminescence, 4.5 h, higher = more signal, called active from +8 up or from −8 down.
A short description of test [14]: CREB reporter modulators under forskolin, primary screen, cell-based, PC12, CRE-LacZ reporter, forskolin-stimulated (AID 1146).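 Note: PC12 cells with 6xCRE LacZ reporter stimulated by forskolin 10 µM; beta-galactosidase reporter signal reflecting CREB driven transcription.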 Conditions: luminescence, 4.5 h, higher = more signal, called active from +8 up or from −8 down.
In test [15] the target is Streptavidin (Streptomyces avidinii) (UniProt P22629). Briefly: streptavidin binders on small-molecule microarray, primary screen, artefact control for SMM compound annotation, biophysical, 635/667 nm fluorescence (AID 1147).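 Note: signal reflects streptavidin binding to arrayed compounds as a control protein.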 The conditions noted are these: streptavidin binding, higher = more signal.
Chain of Streptavidin (Streptomyces avidinii) (P22629 whole entry, looked up): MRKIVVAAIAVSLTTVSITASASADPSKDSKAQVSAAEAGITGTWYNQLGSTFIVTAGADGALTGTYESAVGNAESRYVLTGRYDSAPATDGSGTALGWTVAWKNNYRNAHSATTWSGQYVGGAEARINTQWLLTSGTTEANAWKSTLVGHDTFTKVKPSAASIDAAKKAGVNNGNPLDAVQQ
Test [16] in a line: small-molecule binders of probe aInhba, primary screen, biochemical, small-molecule microarray, 635/667 nm fluorescence (AID 1148).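 Note: score merges 667nm spot fluorescence with signal-to-noise for antibody binding to printed compounds.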 Conditions: higher = more signal.
The target in test [17] is Torsin-1A (Homo sapiens) (UniProt O14656). As to the kind of experiment: torsin A binders from cell lysate, primary screen, small-molecule microarray, wild-type, 635/667 nm (AID 1149). Conditions: COS7 hTOR1A-WT lysate, 635 nm fluorescence, higher = more signal.
Chain of Torsin-1A (Homo sapiens) (O14656 whole entry, looked up): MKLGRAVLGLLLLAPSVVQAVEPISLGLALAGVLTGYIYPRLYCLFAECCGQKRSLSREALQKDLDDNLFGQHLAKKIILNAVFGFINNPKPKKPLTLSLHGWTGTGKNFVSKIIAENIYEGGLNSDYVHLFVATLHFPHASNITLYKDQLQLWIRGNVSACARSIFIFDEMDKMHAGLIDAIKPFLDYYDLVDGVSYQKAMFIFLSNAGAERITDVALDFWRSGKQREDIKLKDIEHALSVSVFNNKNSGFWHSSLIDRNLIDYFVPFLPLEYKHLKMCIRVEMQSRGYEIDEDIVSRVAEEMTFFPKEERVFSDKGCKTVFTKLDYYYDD
The target is the same in test [18]. As to the kind of experiment: small-molecule binders of mutant TOR1A in lysate, primary screen, cell lysate, small-molecule microarray, COS7 lysate, 635/667 nm fluorescence (AID 1150).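 Note: score pools 667 nm emission and signal to noise measuring lysate protein binding.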 The conditions noted are these: COS7 hTOR1A mutant lysate, 635 nm fluorescence, higher = more signal.
Test [19] has as its system Sonic hedgehog protein (Shh). As to the kind of experiment: small-molecule binders of Shh protein, primary screen, biochemical, small-molecule microarray, 635/667 nm fluorescence (AID 1151).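 Note: Shh protein binding to compounds spotted on small-molecule microarray slides; score combines spot fluorescence intensity with signal-to-noise across triplicate slides.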 Conditions: small-molecule microarray binding, 635 nm fluorescence; higher = more signal.

Activity calls are given as the source filed them. Unless noted, the rule behind the calls is not given here.

Chain of Fibroblast growth factor 2 (Homo sapiens) (P09038 whole entry, looked up): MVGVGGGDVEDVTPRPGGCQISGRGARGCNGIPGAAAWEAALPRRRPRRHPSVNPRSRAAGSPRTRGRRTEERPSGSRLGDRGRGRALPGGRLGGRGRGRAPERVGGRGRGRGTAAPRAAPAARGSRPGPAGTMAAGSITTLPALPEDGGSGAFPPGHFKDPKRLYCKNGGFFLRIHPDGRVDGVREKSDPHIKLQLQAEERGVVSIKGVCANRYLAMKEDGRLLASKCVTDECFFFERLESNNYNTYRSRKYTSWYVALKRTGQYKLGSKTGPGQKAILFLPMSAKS

Turning to `CCOC(=O)C1=CC[C@@H](c2ccccc2)N(S(=O)(=O)C[Si](C)(C)C)[C@H]1c1ccccc1`, the composite z-score is 1.07 in test [1]; 1.19 in test [2]; 0.656 in [3]; 0.996 in [4]; 1.21 in test [5]; 0.497 in test [6]. In addition, the composite z-score with Lefty1 came to 0.562; in test [8] it was 0.862; in test [10], 0.389; in test [15] it was 1.48; in test [16] it was 0.127; with Torsin-1A (Homo sapiens) [17], 0.899. In addition, the composite z-score in the test with Torsin-1A (Homo sapiens) [18] was 0.799; in [19] it was 0.257. The z-score in test [7] is -1.48; in [9], 2.37 (inactive); in test [11] it was -2.78 (inactive); in [12] it was -0.667 (inactive); in test [13], -0.63 (inactive); in [14] it was 1.56 (inactive).
Regarding `CC(C)C[C@@H]1NC(=O)[C@H]2C[C@@H](C(=O)NCCCCCNC(=O)CS)[C@@H](c3ccc(O)cc3)N2C1=O`, the composite z-score was determined as 2.05 in test [1]; 1.24 in test [2]; 1.19 in test [3]; 0.201 in [4]; 1.33 in test [5]; 1.62 in test [6]. Moreover, the composite z-score in the test on Lefty1 was 0.497; in test [8] it was 0.408; in test [10], 0.702; in test [15] it was 0.413; in [16], -0.116; in the test with Torsin-1A (Homo sapiens) [17], 0.6. The composite z-score amounted to 0.997 with Torsin-1A (Homo sapiens) [18] and 1.35 in [19]. For the same molecule, the z-score in test [7] was -1.22; in [9], -1.76 (inactive); in [11], -0.153 (inactive); in test [12], -0.215 (inactive); in test [13] it was 0.135 (inactive); in [14], -0.908 (inactive).
As for `CC[C@H](C)C(=O)O[C@H]1CC[C@]2(C)C3=C(CCC2C1(C)C)[C@]1(C)CC[C@H]([C@H](C)CCCC(C)C)[C@@]1(C)CC3` (stereo not given in full), the composite z-score in [1] came to 0.226; in [2], 0.666; in [3] it was 0.122; in test [4], 0.367; in test [5], 0.538; in test [6] it was 0.35. For the same molecule, the composite z-score in the test with Lefty1 is 0.721; in test [8], 0.0438; in test [10] it was 0.0143; in test [15], 0.984; in test [16] it was -0.292; with Torsin-1A (Homo sapiens) [17], 0.214. For the same molecule, the composite z-score in the test with Torsin-1A (Homo sapiens) [18] was found to be 0.339; in test [19], 0.613. In addition, the z-score in test [7] is 1.15; in test [9], -1.4 (inactive); in test [11] it was 0.15 (inactive); in test [12] it was -0.0646 (inactive); in [13], 0.947 (inactive); in [14] it was -1.24 (inactive).
For `COC(=O)[C@@]1(Cc2ccc(F)cc2)[C@H]2c3cc(C(=O)N(C)C)n(CCn4cc([N+](=O)[O-])nc4C)c3C[C@H]2CN1C(=O)c1ccccc1`, the composite z-score in [1] is 1.07; in test [2], 1.11; in test [3] it was 1.45; in [4], 0.835; in test [5] it was -0.394; in test [6] it was -0.776. Also, the composite z-score in the test on Lefty1 is -1.07; in [8], 0.288; in [10], 0.453; in [15], 0.0438; in [16] it was 0.234; with Torsin-1A (Homo sapiens) [17] it was -0.0611. The composite z-score in the test with Torsin-1A (Homo sapiens) [18] was 0.373; in test [19], -0.755. The z-score was 0.608 in test [7]; 0.984 (inactive) in test [9]; 0.278 (inactive) in test [11]; -0.0864 (inactive) in test [12]; -0.761 (inactive) in test [13]; 0.17 (inactive) in [14].
As for `C=CCNC(=O)[C@@H]1[C@H]2C(=O)O[C@H](c3ccccc3)[C@H](c3ccccc3)N2[C@H](c2ccccc2OCCO)[C@@]12C(=O)N(C(=O)OCCOC)c1ccc(C#CCCO)cc12`, the composite z-score stood at 1.91 in test [1]; 1.21 in [2]; 0.988 in [3]; 0.414 in [4]; 0.881 in test [5]; 1.29 in test [6]. In addition, the composite z-score in the test with Lefty1 worked out at 0.711; in test [8], 0.971; in test [10], 0.304; in [15], 0.284; in test [16] it was 0.0649; with Torsin-1A (Homo sapiens) [17], 0.338. Moreover, the composite z-score in the test with Torsin-1A (Homo sapiens) [18] stood at 1.35; in [19] it was 1.06. Further, the z-score in [7] is -0.549; in [9], -0.0405 (inactive); in test [11], -3.34 (inactive); in test [12], -0.976 (inactive); in [13], -0.0768 (inactive); in test [14], -0.466 (inactive).
